This is a sample that favours compounds with a hit; in the whole collection about 1.2% have one here.
FadD28 binding = blocks FadD28 binding to the bisubstrate probe; fluorescence polarization; inhibition, % at 12.5 µM; 0.22% of 360,000 active; AID 588549; in the data active = inhibition above about 8.5%, passing the limit was not always enough
PrP UTR inh = suppresses PrP 5' UTR mRNA reporter expression | 0.35% of 340,000 active | inhibition, % (concentration not given with the values) | cell-based PrP 5' UTR mRNA reporter, plate reader | AID 488862; in the data active = inhibition above about 52%; note: 0 = median of the neutral control wells
Rv3671c protease = Rv3671c (M. tuberculosis) protease inhibition. 0.048% of 320,000 active. P9WHR9. inhibition, % at 5.96 µM; in the data active = inhibition above about 38%;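 note: extracellular domain of Rv3671c used as enzyme; 0% = enzyme with DMSO and 100% = no enzyme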
Target sequence (P9WHR9 whole entry, looked up, the tested form may be a part): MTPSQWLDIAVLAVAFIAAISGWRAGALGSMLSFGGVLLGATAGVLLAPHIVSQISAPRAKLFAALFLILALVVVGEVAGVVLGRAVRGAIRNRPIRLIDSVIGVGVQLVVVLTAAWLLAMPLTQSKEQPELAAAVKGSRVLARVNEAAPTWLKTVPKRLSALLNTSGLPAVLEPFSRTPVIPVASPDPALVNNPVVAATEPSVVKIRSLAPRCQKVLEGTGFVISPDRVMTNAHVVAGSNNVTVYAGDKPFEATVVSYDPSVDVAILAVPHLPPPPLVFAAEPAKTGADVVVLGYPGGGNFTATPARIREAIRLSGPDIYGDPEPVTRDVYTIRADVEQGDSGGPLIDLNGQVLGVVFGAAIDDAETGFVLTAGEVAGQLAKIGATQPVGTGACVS
PrPC TRFRET = reduces human prion protein on the cell surface | cell surface PrPC, TR-FRET read-out | P04156 | inhibition, % at 13.8 µM | 0.43% of 370,000 active; in the data active = inhibition above about 24%; note: 0% = median of the test wells and 100% = reference compound wells
SSB-PriA inh = K. pneumoniae PriA-SSBct interaction inhibition | AlphaScreen SSBct-PriA binding, biotinylated peptide | inhibition, % at 33 µM | 0.6% of 430,000 active; in the data active = inhibition mostly above about 37%, no sharp cut-off; inactive = mostly below about 20%;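 note: plate controls were negative control peptide for no effect and reference peptide for full effect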
UGM FP inh = Mtb UDP-galactopyranose mutase inhibition; P9WIQ1; purified UGM, fluorescence polarization probe displacement; inhibition, % at 10 µM; 0.06% of 320,000 active; in the data active = inhibition above about 10%, passing the limit was not always enough
Numbers without * were called inactive.

`CCOc1cc2[nH]c(=S)n(C3CC3)c(=O)c2cc1OCC` gave FadD28 binding -1.2, PrP UTR inh 6.8, Rv3671c protease -2.2, PrPC TRFRET -6.9, SSB-PriA inh -10.4 and UGM FP inh -1.6.
For COc1cc(C)cc2oc(=O)c(CC(=O)N3C[C@H]4C[C@H](C3)c3cccc(=O)n3C4)c(C)c12 the results were SSB-PriA inh 5.5.
O=C(Nc1nnc(C2CCCO2)o1)C(c1ccccc1)c1ccccc1 (centres undefined) was read as SSB-PriA inh 84.0*.
For CCCCS(=O)(=O)NCCn1ncc2c(N3CCN(c4ccccc4)CC3)ncnc21 the results were SSB-PriA inh 0.0.
For O=C(O)CS(=O)(=O)Cc1nc2ccccc2c(=O)[nH]1 the results were SSB-PriA inh 5.0.
For COc1cc(/C=C2/C(=O)NN(c3ccccc3)C2=O)cc(Br)c1O the results were FadD28 binding 1.6, PrP UTR inh -13.9, Rv3671c protease -1.1, PrPC TRFRET 10.3, SSB-PriA inh -3.6 and UGM FP inh -0.7.
For Cc1ccc(C)c(Nc2nc(-c3ccccn3)cs2)c1 the results were SSB-PriA inh 68.6*.
N=c1c2c(-c3ccccc3)c(-c3ccccc3)n(Cc3ccco3)c2ncn1CCCN1CCOCC1 was read as FadD28 binding 8.8*, PrP UTR inh 2.4, Rv3671c protease -0.8, PrPC TRFRET -21.3, SSB-PriA inh 4.9 and UGM FP inh 0.5.
Screening Cc1cc(CNC(=O)Nc2ccc3c(c2)OCO3)c(C)o1 returned SSB-PriA inh 39.0*.
`Cc1cn(CC(=O)NCCCc2ccccc2)c(=O)[nH]c1=O` gave FadD28 binding 0.6, PrP UTR inh -14.0, PrPC TRFRET -2.9 and SSB-PriA inh -5.8.
Screening COc1ccc(Cl)cc1C(=O)NN=C1CCCC1 returned FadD28 binding -3.1, PrP UTR inh -13.7, Rv3671c protease 0.7, PrPC TRFRET -8.4, SSB-PriA inh -6.6 and UGM FP inh 0.9.
COc1cccc2sc(N(CCCN(C)C)C(=O)c3ccc(S(=O)(=O)N4CCc5ccccc5C4)cc3)nc12 was read as FadD28 binding -5.5, PrP UTR inh -4.9, Rv3671c protease -3.6, PrPC TRFRET -9.7, SSB-PriA inh 14.6 and UGM FP inh 2.1.
Screening CCOc1cc(/C=C2\C(=O)N(c3nc(-c4ccc(Br)cc4)cs3)N=C2c2ccccc2)ccc1O returned FadD28 binding 26.7*, PrP UTR inh -32.2, Rv3671c protease 17.7, SSB-PriA inh 13.1 and UGM FP inh -0.9.
`COc1ccc(NC(=S)NNc2ccc(S(=O)(=O)Nc3ccccc3C(=O)O)cc2[N+](=O)[O-])cc1` gave FadD28 binding 22.5*, PrP UTR inh 3.3, Rv3671c protease 21.8, PrPC TRFRET -31.1, SSB-PriA inh 55.1* and UGM FP inh 1.1.
CCCCC(=O)N(C)c1c(CC)nc2c(OCCC3CCCCC3)cccn12 was read as FadD28 binding -5.0 and PrPC TRFRET 13.1.
For O=C(Nn1c(O)c(C=C2N=c3ccccc3=N2)sc1=S)c1ccccc1 the results were FadD28 binding 14.5*, PrP UTR inh -15.7, Rv3671c protease -5.0, PrPC TRFRET 5.9, SSB-PriA inh 32.0 and UGM FP inh -0.1.
For CCc1ccc(NC(=O)Nc2c[nH]c3ccccc23)cc1 the results were SSB-PriA inh 38.0*.
`CCc1nc2c(OCCC3CCCCC3)cccn2c1N(C)C(=O)CC(C)C` gave FadD28 binding -0.7 and PrPC TRFRET 4.8.
Screening Cc1ccc(NC(=O)CCC(=O)NNC(=O)COc2ccc([N+](=O)[O-])cc2)cc1C returned FadD28 binding -1.3, PrP UTR inh -44.1, Rv3671c protease -17.4, PrPC TRFRET 5.7, SSB-PriA inh -4.9 and UGM FP inh 0.2.
For O=C(N/N=C/c1c(O)n(Cc2ccc(F)cc2)c(=O)[nH]c1=O)c1ccccc1O the results were FadD28 binding 18.5*, PrP UTR inh -29.1, Rv3671c protease -30.6, PrPC TRFRET -3.2 and UGM FP inh 1.3.
`COc1ccccc1C(CNC(=O)C1CC=CCC1)OC` (centres undefined) gave SSB-PriA inh -16.0.
Screening CCOC(=O)c1cccc(NC(=O)Cn2cnc3c(sc4cccc(F)c43)c2=O)c1 returned SSB-PriA inh -8.0.
Cc1ccc(C)n1C(CC(=O)O)c1ccc(C#N)cc1 (centres undefined) was read as FadD28 binding 11.5*, PrP UTR inh -24.4, Rv3671c protease -0.1, PrPC TRFRET -2.4, SSB-PriA inh 7.9 and UGM FP inh 2.1.
`N#Cc1nc(COc2ccccc2F)oc1NCCc1ccccc1` gave FadD28 binding -6.3, PrP UTR inh -30.0, Rv3671c protease 1.2, PrPC TRFRET 10.5, SSB-PriA inh 43.3* and UGM FP inh 1.5.
O=C(Nc1ccc(Cn2cccn2)cc1)c1ccc(COc2ccc(Br)cc2)cc1 was read as FadD28 binding -3.5, PrP UTR inh -6.5, Rv3671c protease -3.3, PrPC TRFRET -2.4, SSB-PriA inh 3.0 and UGM FP inh -0.8.
For Cc1ccccc1C1=C/C(=C(\SS/C(C(=O)c2ccc(OCC(=O)O)c(Cl)c2Cl)=C2\C=C(c3ccccc3C)SS2)C(=O)c2ccc(OCC(=O)O)c(Cl)c2Cl)SS1 the results were FadD28 binding 73.3*, PrP UTR inh -2.4, PrPC TRFRET 7.1 and SSB-PriA inh 62.1*.
`O=c1[nH]c(=S)n(CCC2=CCCCC2)c(O)c1C=NNc1ccccc1` gave SSB-PriA inh 11.9.
`COc1ccccc1/C=N/NC(=O)c1c(-c2ccccc2)noc1C` gave FadD28 binding -0.9, PrP UTR inh -6.9, Rv3671c protease -0.6, PrPC TRFRET 8.6 and UGM FP inh 1.7.
For Cc1ccc2sc(NC(=O)CN3C(=O)CCC3=O)nc2c1C the results were FadD28 binding -2.2, PrP UTR inh -15.9, Rv3671c protease 6.3, PrPC TRFRET 4.5, SSB-PriA inh 104.2* and UGM FP inh 4.7.
CCN1c2ccccc2NC2N=C(OC)C(c3ccccc3)C21 (centres undefined) was read as FadD28 binding -0.1, PrP UTR inh -48.6, Rv3671c protease 0.2, SSB-PriA inh 54.2* and UGM FP inh -1.3.
`Cc1cc2cc(CNC(=S)NC3CCCCC3)ccc2n1C` gave FadD28 binding -5.7, PrP UTR inh -10.0, Rv3671c protease 8.6, PrPC TRFRET 5.3, SSB-PriA inh 58.8* and UGM FP inh -0.6.
CCc1c(-c2ccccc2OC)ncn1Cc1cccc(-c2ccccc2)c1 was read as PrPC TRFRET 23.0.
Screening COc1ccc2c(c1OC)c(=O)n1c3ccc(OC(C)C(=O)NCCN4CCOCC4)cc3c3ccnc2c31 (centres undefined) returned FadD28 binding -5.8, PrP UTR inh -30.3, Rv3671c protease -6.7, PrPC TRFRET -20.0, SSB-PriA inh 11.6 and UGM FP inh 0.2.
For COC[C@@](C)(O)CNC(=O)c1cnccn1 the results were SSB-PriA inh 4.0.
Screening COc1ccccc1N1CCN(C(=O)CSc2n[nH]c(=O)c3cc(-c4ccco4)nn23)CC1 returned SSB-PriA inh 7.0.
For O=C(Nc1ccc(OC(F)(F)F)cc1)Nc1c[nH]c2ccccc12 the results were SSB-PriA inh 17.0.
Screening COc1cc(C(C)=O)ccc1OC(=O)c1cc2cccc(OC)c2oc1=O returned FadD28 binding -0.9, PrP UTR inh -12.9, Rv3671c protease 10.8, PrPC TRFRET -0.8, SSB-PriA inh 1.2 and UGM FP inh -1.5.
O=c1cc2oc3cc(O)c(O)cc3c(-c3ccccc3O)c-2cc1O was read as FadD28 binding 80.9*, PrP UTR inh -1.8 and SSB-PriA inh -1.7.

Bioassay records as filed in PubChem.
